Laboratory results from ChEMBL document CHEMBL3988442, “University of Dundee, Small-Polar-MMV Screening Library” (2021).
Out of some 48,000 compounds screened, about 13,000 (27%) showed an effect of 50% or more. The list shows a part of the results.

system: Wolbachia pipientis; experiment: Anti-Wolbachia Cell-Based Screen; type: functional; set-up: scale not given: in the data most compounds retested in dose-response had high values; details: 5 µM

Compound | Percent Effect
CN(Cc1ccsc1)C(=O)CNC(=O)N1CCc2ccccc2C1 | 90.63%
Cc1ccc(C(=O)N2C[C@H](NS(C)(=O)=O)[C@@H](C(C)C)C2)cc1F | 7.707%
O=C1CN(CCCNS(=O)(=O)c2cccc(C(=O)NC3CC3)c2)CCN1 | -1.221%
Cn1cnnc1S(=O)(=O)C1CCN(S(=O)(=O)c2c(Cl)cccc2Cl)CC1 | -14.3%
Cc1ccn(CCNc2ncnc3c2CCN(Cc2ncc[nH]2)CC3)n1 | 5.519%
O=C(c1ccc(-n2ccnc2)cc1)N1CCCC1 | 15.67%
NC(=O)c1ccc(NC(=O)N2CCN(c3cccs3)CC2)c(F)c1 | -5.895%
Cn1c(CN2CCOCC2)nnc1C1CCN(C(=O)C2CCCC2)CC1 | -7.454%
O=C(CN1CCCNC1=O)N1CCCC(c2nccs2)C1 (stereo unspecified) | -4.052%
COCCN1CCN(CC(O)c2cc(OC)ccc2OC)CC1 (stereo unspecified) | 7.391%
CN1CCC(n2nc(Cc3cccc(Cl)c3)nc2Cn2cnnn2)CC1 | 20.47%
CC(=O)N1CCC(NCc2cccnc2N(C)Cc2ccccc2)CC1 | -20.17%
CC(=O)N1CCOC(c2c(C(=O)NCCN(C)C)sc3ccccc23)C1 (stereo unspecified) | 169.5%
CCN1CCN(C(=O)c2csnn2)c2ccccc21 | 3.89%
Cn1cccc1C(=O)NCc1cn2c(n1)CN(Cc1ccccn1)CC2.O=C(O)C(F)(F)F.O=C(O)C(F)(F)F | -5.455%
Cc1nc(CC(=O)N2CCC3(CC2)CC(=O)N(CC2CCCO2)C3)cs1 (stereo unspecified) | 8.939%
Cc1cnn(CC2CCCN2Cc2cc(=O)n3cccc(C)c3n2)c1 (stereo unspecified) | 6.367%
COCCCNC(=O)C(C)(C)N(C)C1CCCC1 | 11.81%
O=C(c1cccnc1O)N(Cc1cccs1)CC1CCCO1 (stereo unspecified) | -28.97%
Cc1c(C(=O)N2CC(=O)N(C)C2)nnn1-c1cccc2cccnc12 | -0.5272%
CC(C)COCC1CN(Cc2ccoc2)Cc2ncn(C)c21 (stereo unspecified) | 128.9%
CCCS(=O)(=O)N1CCCC(c2cccc(C(=O)O)c2)C1 (stereo unspecified) | 9.239%
CS(=O)(=O)N1CC[C@]2(O)CCN(c3cc(C#N)ccn3)C[C@@H]2C1 | -2.197%
CCOc1cccc2c1OCC(C(=O)NS(=O)(=O)c1cccs1)=C2 | 95.96%

Compound | Percent Effect
Cc1nn(-c2ccccc2)nc1C(=O)NCC(c1ccsc1)N(C)C (stereo unspecified) | -0.008163%
NC(=O)c1cncc(N2CCN(Cc3cccc4nsnc34)CC2)n1 | -24.77%
CC(C)c1cccc(-n2cc(O)c(C(=O)NCCC(=O)N(C)C)n2)c1 | -3.512%
Cc1nc(CN2Cc3nccn3CC(CN3CCOCC3)C2)cs1.O=C(O)C(F)(F)F.O=C(O)C(F)(F)F (stereo unspecified) | -3.569%
Cc1nccc(N(C)Cc2ncc(-c3ccccc3C(=O)O)s2)n1 | 127.4%
CCc1ccccc1C(=O)N1CCN(S(C)(=O)=O)[C@@H](C)C1 | 7.255%
COCCn1cc(C(=O)N2CCCC2c2ccncc2)c2ccccc21 (stereo unspecified) | 12.21%
O=C(CC1CCCO1)NS(=O)(=O)Cc1cc(-c2ccccc2)no1 (stereo unspecified) | 94.25%
O=C(O)C(F)(F)F.c1cncc(N2CCC3(CCCN(c4ccncc4)C3)CC2)c1 | 92.43%
CCCc1nnnn1CC(=O)NCc1cccc(C)c1 | 98.23%
CN1CCN(Cc2cnc3n2CCN(C(=O)N2CCCC2)C3)CC1 | -14.55%
CCc1nc(C)c(CN2CCOC(Cc3cccc4ccccc34)C2)[nH]1 (stereo unspecified) | 10.02%
Cc1ncc2c(n1)CCN(Cc1ncc(C(C)(C)C)o1)C2 | 1.311%
OC(COCc1ccco1)CSc1nnc2ccccn12 (stereo unspecified) | -3.086%
Cn1cc(S(=O)(=O)NC(CO)Cc2c[nH]c3ccccc23)cn1 (stereo unspecified) | -17.12%
CCOCC1CN(C(=O)c2cnoc2C)Cc2cnn(C)c21.O=C(O)C(F)(F)F (stereo unspecified) | 112.3%
CCCC(=O)Nc1cc2c(cc1OC)NC(=O)CC2c1ccc(CC)o1 (stereo unspecified) | 133.6%
COc1ccc(CC(=O)N2CCN(c3nccn3C)CC2)cc1.Cl | 92.57%
Cc1c(S(=O)(=O)N2CCCCC2c2nnc(-c3cccs3)o2)cnn1C (stereo unspecified) | 114.5%
CCCOC1CCCN(Cc2nc(-c3cccs3)oc2C)C1 (stereo unspecified) | 5.158%
O=C(c1cccc(N2CCCC2=O)c1)N1CCCC(n2cncn2)C1 (stereo unspecified) | 0.04653%
C[C@@H]1CN(C(=O)C2(Cn3cccn3)CC2)C[C@@]1(O)C1CCC1 | 109.7%
COc1cccc(C2CCCN2C(=O)c2cc3c(nc2OC)CCC3)c1 (stereo unspecified) | -14.5%
COc1ccccc1-n1cc(CN2CCN(C)[C@@H]3CS(=O)(=O)C[C@@H]32)cn1 | -2.085%

Compound | Percent Effect
CCC(CC)n1nc(C)cc1NC(=O)C1CCCO1 (stereo unspecified) | 0.9599%
O=C(Nc1ccc(Cn2cccn2)cc1)N1CCC(CO)CC1 | 5.025%
CN1CCC(N2CCOC[C@H](OCC(=O)N(C)C)C2)CC1 | -7.154%
CCCc1nnc([C@H]2CCN(Cc3ncc[nH]3)C2)o1 | 2.62%
CC(C)c1nn(C)c(N(C)C)c1CNC(C)c1ccccc1F (stereo unspecified) | 86.76%
CC1CCN(S(=O)(=O)NCc2ccccc2Cn2cccn2)CC1 | 110.3%
CN(CC(=O)N(C)C(c1ccc(Cl)cc1)c1cccnc1)C1CC1 (stereo unspecified) | 97.71%
Cc1csc(C2CCCCN2C(=O)c2cn[nH]c2C)n1 (stereo unspecified) | 83.45%
Cc1cc(F)ccc1C(=O)N1C[C@@H]2COC[C@]2(COCC2CC2)C1 | 3.024%
CN(C)CCO[C@H]1CN(Cc2ccco2)[C@@H]2COC[C@H]12.O=C(O)C(F)(F)F.O=C(O)C(F)(F)F | 94.89%
CNC(=O)N1CCC(=Cc2ccccc2)CC1 | -5.2%
COc1cc(C(=O)N2CCC3(CC2)Nc2ccccc2NC3=O)ccn1 | 31.29%
CC(C)NC(=O)c1cnc(Sc2nccn2C)c(Cl)c1 | 7.154%
Cc1cnn(CCNCc2nccn2Cc2ccccc2)c1 | 6.467%
COc1ncccc1NC(=O)N1CCCC(CNC(=O)OC(C)(C)C)C1 (stereo unspecified) | 1.374%
COCC1CC2(CCN(C(=O)c3cccn3C)CC2)CN1C(C)C (stereo unspecified) | -8.006%
CC1c2ncc(COCC3CC3)n2CCN1C.O=C(O)C(F)(F)F (stereo unspecified) | -13.39%
COc1cccc(CN2C[C@H]3CCNCC[C@H]3S2(=O)=O)c1 | 18.94%
Cc1ccc2oc(C(=O)N3CCCC(n4nc(C)cc4C)C3)cc2n1 (stereo unspecified) | -4.167%
Cc1cnn(CCNCc2csc(-c3ccc(F)cc3)n2)c1 | 0.7899%
CC(C)NC(=O)CN(C)C1CCN(c2ccc(Cl)cn2)CC1 | -2.588%
CCc1ccc(C(=O)O)cc1S(=O)(=O)N(C)c1cccc(C#N)c1 | -20.44%
Cc1nc(C)n(CC2CCCCN2Cc2nc3ccccc3o2)n1 (stereo unspecified) | 96.27%
